± gives the standard deviation of the averaged measurements.
system: Listeria monocytogenes 10403S; test: growth inhibition relative to ceftriaxone-alone control; higher = stronger potentiation of ceftriaxone growth inhibition; details: 10 µM; ceftriaxone 1 ug/ml; 12 h
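Further: End-point A600 read in BHI broth at 37 °C with 2% DMSO, inhibition computed as (1 − OD with compound plus ceftriaxone ÷ OD with ceftriaxone only) × 100.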

Question: `CC(C)(CO)CNC(=O)c1ccc2c(c1)/C(=N/Nc1ccc(S(N)(=O)=O)cc1)C(=O)N2` was tested. Which growth inhibition did it give?
Answer: -13.4 ± 16%

Question: `O=C1NC(=O)C(c2ccc(Cl)cc2)=C1Nc1ccc(Cl)c(C(=O)O)c1` was tested. Which growth inhibition did it give?
Answer: 6.2 ± 5.4%

Question: With `Cc1nnc(-c2cccc(-c3ccc(C(=O)NCC4CC4)cc3)c2)o1` as the compound, how does the growth inhibition read?
Answer: 3.5 ± 10%

Question: With `COc1cc2nccc(Oc3ccc(NC(=O)C4(C(=O)Nc5ccc(F)cc5)CC4)cc3)c2cc1OC` [XL-184 (Cabozantinib)] as the compound, how does the growth inhibition read?
Answer: 30.5 ± 5.4%

Question: `CC1(C)CC(n2cnc(-c3ccc(F)cc3)c2-c2ccnc(N)n2)CC(C)(C)N1` was tested. Which growth inhibition did it give?
Answer: -11.4 ± 8.9%

Question: With `COC(=O)Nc1nc2cc(Oc3ccc(NC(=O)Nc4ccccc4)cc3)ccc2[nH]1` as the compound, how does the growth inhibition read?
Answer: 8.77 ± 1.8%

Question: Which growth inhibition does the source give for `CN(C)CCCn1c(-c2nonc2N)nc2cnccc21` here?
Answer: -5.31 ± 2.5%

Question: With `Nc1nccc(Oc2ccc(NC(=O)c3c[nH]cc(-c4ccc(F)cc4)c3=O)cc2F)c1Cl` as the compound, how does the growth inhibition read?
Answer: 1.11 ± 36%

Question: For `O=C1NC(=O)C(c2ccccc2Cl)=C1Nc1cccc(O)c1`, which growth inhibition is on record?
Answer: -3.8 ± 3.6%

Question: How did the growth inhibition turn out when `COc1cc2ncn(-c3cc(OCc4ccccc4Cl)c(C(N)=O)s3)c2cc1OC` was run?
Answer: -6.56 ± 0.46%

Question: Which growth inhibition does the source give for `COc1ccc2c(OCc3nnc4ccc(-c5ccccc5)nn34)ccnc2c1` here?
Answer: 11.6 ± 13%

Question: For `COc1ccc(COc2ccc(Cc3cnc(N)nc3N)cc2OC)cc1`, which growth inhibition is on record?
Answer: 63.8 ± 9.7%

Question: With `COC(=O)Nc1ccc(-c2nc(N3CCOCC3)c3cnn(C4CCN(C(=O)OC)CC4)c3n2)cc1` as the compound, how does the growth inhibition read?
Answer: -59.1 ± 10%

Question: Which growth inhibition does the source give for `NC(=O)c1cc(-c2ccc(F)cc2)cc(-c2ccncc2)c1N` here?
Answer: -1.35 ± 1.1%

Question: Which growth inhibition does the source give for `COc1cc(Nc2nccc(Nc3ccc4c(C)n[nH]c4c3)n2)cc(OC)c1OC` here?
Answer: -7.71 ± 14%

Question: With `NS(=O)(=O)c1cccc(-c2ccc3c(NC(=O)C4CC4)n[nH]c3c2)c1` as the compound, how does the growth inhibition read?
Answer: 0.81 ± 3.7%

Question: For `O=C(Nc1n[nH]c2cc(-c3cc(F)ccc3F)ccc12)C1CC1`, which growth inhibition is on record?
Answer: -0.453 ± 13%

Question: How did the growth inhibition turn out when `CCn1c(-c2nonc2N)nc2c(C#CC(C)(C)O)ncc(OC[C@@H]3CCCN3)c21` was run?
Answer: 74 ± 6.7%

Question: How did the growth inhibition turn out when `Nc1nc(-c2cccc(Cl)c2)c(-c2ccc3ncccc3n2)s1` was run?
Answer: -7.03 ± 7.3%

Question: With `NCc1ccc(-c2nc(-c3ccc(Cl)c(O)c3)c(-c3ccncc3)[nH]2)cc1` as the compound, how does the growth inhibition read?
Answer: -9.88 ± 15%

Question: Which growth inhibition does the source give for `NCc1ccc(-n2c(-c3nonc3N)nc3cnccc32)cc1` here?
Answer: -4.5 ± 3.6%

Question: For `ON=C1CCc2cc(-c3nc(C4CCNCC4)[nH]c3-c3ccncc3)ccc21`, which growth inhibition is on record?
Answer: 7.4 ± 4.8%

Question: With `N#CC[C@H](C1CCCC1)n1cc(-c2ncnc3[nH]ccc23)cn1` as the compound, how does the growth inhibition read?
Answer: 10.6 ± 1.1%

Question: For `COc1cccc(-c2c[nH]c3c(N/N=C/c4ccncc4)ncnc23)c1`, which growth inhibition is on record?
Answer: -10.6 ± 14%

Question: For `CCN(CC)Cc1ccc(Nc2nccc(-c3cnn4ncccc34)n2)cc1`, which growth inhibition is on record?
Answer: -11.5 ± 14%

Question: For `CCN(CC)S(=O)(=O)c1ccc(OC)c(Nc2ncc(-c3ccccc3)o2)c1`, which growth inhibition is on record?
Answer: -5.97 ± 2.9%

Question: With `O=C1Nc2ccccc2/C1=C1/Nc2ccccc2C1=O` [Indirubin] as the compound, how does the growth inhibition read?
Answer: -11.4 ± 11%

Question: With `Cc1c2ccc(N(C)c3ccnc(Nc4cccc(S(N)(=O)=O)c4)n3)cc2nn1C` as the compound, how does the growth inhibition read?
Answer: 2.52 ± 4.2%

Question: How did the growth inhibition turn out when `c1ccc2c(-c3cnn4cc(-c5ccc(N6CCNCC6)cc5)cnc34)ccnc2c1` was run?
Answer: 24.6 ± 12%

Question: `CCCS(=O)(=O)Nc1ccc(F)c(C(=O)c2c[nH]c3ncc(Cl)cc23)c1F` was tested. Which growth inhibition did it give?
Answer: 24.2 ± 22%

Question: Which growth inhibition does the source give for `CCn1c(N)c(C(=O)NC)c(=O)c2ccc(C#CC(C)(O)COC)nc21` (stereo not drawn) here?
Answer: 2.07 ± 6.6%

Question: `O=C(Nc1cccc(Cl)c1)Nc1ncc(CCNc2ncnc3ccsc23)s1` was tested. Which growth inhibition did it give?
Answer: 94.4 ± 2%

Question: `COc1ncc(-c2ccc3nccc(-c4ccnnc4)c3c2)cc1NS(=O)(=O)c1ccc(F)cc1F` was tested. Which growth inhibition did it give?
Answer: 12.8 ± 7.8%

Question: `Cn1c(=O)c(F)c(Nc2ccc(I)cc2F)c2c(=O)n(C[C@@H](O)CO)cnc21` was tested. Which growth inhibition did it give?
Answer: 23 ± 13%

Question: How did the growth inhibition turn out when `NS(=O)(=O)c1ccc(N/N=C2\C(=O)Nc3ccc(-c4cnco4)cc32)cc1` was run?
Answer: 0.00978 ± 0.57%

Question: `CCCN(CCS(C)(=O)=O)Cc1ccc(-c2ccc3ncnc(Nc4ccc(OCc5cccc(F)c5)c(Cl)c4)c3c2)o1` was tested. Which growth inhibition did it give?
Answer: -7.09 ± 4.2%

Question: Which growth inhibition does the source give for `C[C@@H](Oc1cc(-n2cnc3ccc(CN4CCN(C)CC4)cc32)sc1C(N)=O)c1ccccc1C(F)(F)F` here?
Answer: 88.5 ± 8.4%

Question: Which growth inhibition does the source give for `Cc1ccc(C(=O)NC(C)C)cc1-c1ccc(C(=O)NCC2CC2)cc1` here?
Answer: -1.2 ± 0.17%

— the supplement of paper PMC5641865, “A screen for kinase inhibitors identifies antimicrobial imidazopyridine aminofurazans as specific inhibitors of the Listeria monocytogenes PASTA kinase PrkA” (The Journal of Biological Chemistry, 2017)
